# In the supplement of paper PMC12067093, “Discovery and optimisation of a covalent ligand for TRIM25 and its application to targeted protein ubiquitination” (Chemical Science, 2025):
# The full data set covers some 21,000 targets. This sample favours those with the largest changes.
# Compound: Cc1cc(ccc1-c1ccccc1)C(=O)N1CCCN(CC1)C(=O)CCl [compound 10]
# Assay: probe-labelled cysteine peptide fold change vs DMSO (competition) (log2 fold change); higher = less target engagement (more negative = stronger competition)
# Settings: THP-1, incubation time: 4 h
# 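Further: competitive profiling in live THP-1 cells: cysteine peptides tagged with an iodoacetamide desthiobiotin (IA-DTB) probe, intensity after compound treatment relative to DMSO-treated cells.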
# Chain of UniProt Q9NXH8 (Q9NXH8 whole entry, looked up): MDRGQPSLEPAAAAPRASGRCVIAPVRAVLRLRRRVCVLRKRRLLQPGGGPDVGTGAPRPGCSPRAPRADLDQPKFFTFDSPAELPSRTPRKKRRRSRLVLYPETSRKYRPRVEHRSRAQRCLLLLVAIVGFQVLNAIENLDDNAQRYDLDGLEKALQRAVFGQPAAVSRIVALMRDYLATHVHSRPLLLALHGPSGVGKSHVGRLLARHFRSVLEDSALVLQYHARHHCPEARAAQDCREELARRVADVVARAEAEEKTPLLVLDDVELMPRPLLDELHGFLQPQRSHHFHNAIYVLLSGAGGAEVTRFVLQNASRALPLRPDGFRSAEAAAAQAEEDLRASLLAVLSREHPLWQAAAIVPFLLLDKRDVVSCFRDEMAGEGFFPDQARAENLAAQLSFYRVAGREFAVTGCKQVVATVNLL
# Chain of UniProt P50502 (P50502 whole entry): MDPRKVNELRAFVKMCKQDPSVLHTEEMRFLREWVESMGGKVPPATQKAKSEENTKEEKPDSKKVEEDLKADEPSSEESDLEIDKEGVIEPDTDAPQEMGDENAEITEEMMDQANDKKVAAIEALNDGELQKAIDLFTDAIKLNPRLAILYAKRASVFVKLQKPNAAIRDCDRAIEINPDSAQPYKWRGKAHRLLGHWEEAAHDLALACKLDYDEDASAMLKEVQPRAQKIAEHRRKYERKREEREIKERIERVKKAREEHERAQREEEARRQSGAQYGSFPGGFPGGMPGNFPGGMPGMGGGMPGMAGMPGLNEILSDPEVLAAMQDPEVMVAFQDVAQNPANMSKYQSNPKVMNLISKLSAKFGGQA
# Chain of UniProt Q13596 (Q13596 whole entry): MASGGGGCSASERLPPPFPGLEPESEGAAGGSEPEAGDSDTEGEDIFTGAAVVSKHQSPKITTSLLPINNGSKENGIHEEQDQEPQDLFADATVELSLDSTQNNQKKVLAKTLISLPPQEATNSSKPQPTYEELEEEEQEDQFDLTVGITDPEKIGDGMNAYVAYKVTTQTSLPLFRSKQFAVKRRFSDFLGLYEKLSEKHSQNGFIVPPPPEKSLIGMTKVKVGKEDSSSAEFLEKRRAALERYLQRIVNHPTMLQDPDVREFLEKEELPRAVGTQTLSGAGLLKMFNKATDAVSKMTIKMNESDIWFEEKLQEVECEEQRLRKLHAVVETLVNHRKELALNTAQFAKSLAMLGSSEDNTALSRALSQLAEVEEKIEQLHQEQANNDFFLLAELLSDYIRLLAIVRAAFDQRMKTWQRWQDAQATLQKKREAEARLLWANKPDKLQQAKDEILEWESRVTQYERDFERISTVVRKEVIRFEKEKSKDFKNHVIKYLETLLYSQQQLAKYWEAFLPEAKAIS
# Chain of UniProt Q15813 (Q15813 whole entry, looked up): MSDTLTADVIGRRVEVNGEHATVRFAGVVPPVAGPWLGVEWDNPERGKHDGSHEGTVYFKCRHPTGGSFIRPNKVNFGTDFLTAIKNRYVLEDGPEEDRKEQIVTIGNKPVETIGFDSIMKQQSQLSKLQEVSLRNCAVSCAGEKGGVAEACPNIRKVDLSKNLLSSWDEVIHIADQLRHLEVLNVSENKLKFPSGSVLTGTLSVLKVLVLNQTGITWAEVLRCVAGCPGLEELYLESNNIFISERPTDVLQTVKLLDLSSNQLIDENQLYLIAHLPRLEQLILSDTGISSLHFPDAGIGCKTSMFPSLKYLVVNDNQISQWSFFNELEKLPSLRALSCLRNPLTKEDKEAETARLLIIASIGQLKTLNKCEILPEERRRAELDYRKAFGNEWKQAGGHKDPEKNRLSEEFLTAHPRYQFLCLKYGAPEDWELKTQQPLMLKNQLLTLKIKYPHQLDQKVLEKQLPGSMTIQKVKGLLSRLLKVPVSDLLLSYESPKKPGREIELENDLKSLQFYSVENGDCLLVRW
# Chain of UniProt Q9NWX6 (Q9NWX6 whole entry, looked up): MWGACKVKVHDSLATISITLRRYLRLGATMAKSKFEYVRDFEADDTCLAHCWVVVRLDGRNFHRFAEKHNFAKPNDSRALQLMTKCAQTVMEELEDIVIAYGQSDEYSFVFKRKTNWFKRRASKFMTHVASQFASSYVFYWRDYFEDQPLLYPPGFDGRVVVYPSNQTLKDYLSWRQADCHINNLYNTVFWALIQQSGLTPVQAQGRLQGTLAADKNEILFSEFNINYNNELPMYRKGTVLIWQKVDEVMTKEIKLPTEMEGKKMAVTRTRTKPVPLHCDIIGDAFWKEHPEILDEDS
# Chain of UniProt P21580 (P21580 whole entry): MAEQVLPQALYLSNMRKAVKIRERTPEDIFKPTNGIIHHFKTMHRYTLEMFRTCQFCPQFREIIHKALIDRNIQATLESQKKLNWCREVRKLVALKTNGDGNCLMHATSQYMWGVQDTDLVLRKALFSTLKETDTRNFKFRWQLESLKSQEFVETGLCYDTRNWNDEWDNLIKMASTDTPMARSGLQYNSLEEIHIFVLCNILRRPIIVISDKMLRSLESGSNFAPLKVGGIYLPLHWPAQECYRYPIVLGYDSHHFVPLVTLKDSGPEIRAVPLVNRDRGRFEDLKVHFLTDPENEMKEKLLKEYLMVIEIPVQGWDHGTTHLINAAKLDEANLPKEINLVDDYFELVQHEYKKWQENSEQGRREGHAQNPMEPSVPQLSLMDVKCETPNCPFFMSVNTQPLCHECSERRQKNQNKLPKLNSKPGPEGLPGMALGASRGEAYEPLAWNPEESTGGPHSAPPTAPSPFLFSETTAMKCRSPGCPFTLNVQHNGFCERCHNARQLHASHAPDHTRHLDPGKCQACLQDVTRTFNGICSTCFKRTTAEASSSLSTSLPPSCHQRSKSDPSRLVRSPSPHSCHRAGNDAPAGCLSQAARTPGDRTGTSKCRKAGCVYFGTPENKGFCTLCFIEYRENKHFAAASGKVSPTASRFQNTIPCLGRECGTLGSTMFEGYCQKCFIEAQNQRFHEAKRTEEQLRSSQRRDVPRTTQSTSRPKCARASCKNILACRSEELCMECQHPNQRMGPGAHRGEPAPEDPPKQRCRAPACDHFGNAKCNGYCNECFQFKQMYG
# Chain of UniProt Q9C0D5 (Q9C0D5 whole entry, looked up): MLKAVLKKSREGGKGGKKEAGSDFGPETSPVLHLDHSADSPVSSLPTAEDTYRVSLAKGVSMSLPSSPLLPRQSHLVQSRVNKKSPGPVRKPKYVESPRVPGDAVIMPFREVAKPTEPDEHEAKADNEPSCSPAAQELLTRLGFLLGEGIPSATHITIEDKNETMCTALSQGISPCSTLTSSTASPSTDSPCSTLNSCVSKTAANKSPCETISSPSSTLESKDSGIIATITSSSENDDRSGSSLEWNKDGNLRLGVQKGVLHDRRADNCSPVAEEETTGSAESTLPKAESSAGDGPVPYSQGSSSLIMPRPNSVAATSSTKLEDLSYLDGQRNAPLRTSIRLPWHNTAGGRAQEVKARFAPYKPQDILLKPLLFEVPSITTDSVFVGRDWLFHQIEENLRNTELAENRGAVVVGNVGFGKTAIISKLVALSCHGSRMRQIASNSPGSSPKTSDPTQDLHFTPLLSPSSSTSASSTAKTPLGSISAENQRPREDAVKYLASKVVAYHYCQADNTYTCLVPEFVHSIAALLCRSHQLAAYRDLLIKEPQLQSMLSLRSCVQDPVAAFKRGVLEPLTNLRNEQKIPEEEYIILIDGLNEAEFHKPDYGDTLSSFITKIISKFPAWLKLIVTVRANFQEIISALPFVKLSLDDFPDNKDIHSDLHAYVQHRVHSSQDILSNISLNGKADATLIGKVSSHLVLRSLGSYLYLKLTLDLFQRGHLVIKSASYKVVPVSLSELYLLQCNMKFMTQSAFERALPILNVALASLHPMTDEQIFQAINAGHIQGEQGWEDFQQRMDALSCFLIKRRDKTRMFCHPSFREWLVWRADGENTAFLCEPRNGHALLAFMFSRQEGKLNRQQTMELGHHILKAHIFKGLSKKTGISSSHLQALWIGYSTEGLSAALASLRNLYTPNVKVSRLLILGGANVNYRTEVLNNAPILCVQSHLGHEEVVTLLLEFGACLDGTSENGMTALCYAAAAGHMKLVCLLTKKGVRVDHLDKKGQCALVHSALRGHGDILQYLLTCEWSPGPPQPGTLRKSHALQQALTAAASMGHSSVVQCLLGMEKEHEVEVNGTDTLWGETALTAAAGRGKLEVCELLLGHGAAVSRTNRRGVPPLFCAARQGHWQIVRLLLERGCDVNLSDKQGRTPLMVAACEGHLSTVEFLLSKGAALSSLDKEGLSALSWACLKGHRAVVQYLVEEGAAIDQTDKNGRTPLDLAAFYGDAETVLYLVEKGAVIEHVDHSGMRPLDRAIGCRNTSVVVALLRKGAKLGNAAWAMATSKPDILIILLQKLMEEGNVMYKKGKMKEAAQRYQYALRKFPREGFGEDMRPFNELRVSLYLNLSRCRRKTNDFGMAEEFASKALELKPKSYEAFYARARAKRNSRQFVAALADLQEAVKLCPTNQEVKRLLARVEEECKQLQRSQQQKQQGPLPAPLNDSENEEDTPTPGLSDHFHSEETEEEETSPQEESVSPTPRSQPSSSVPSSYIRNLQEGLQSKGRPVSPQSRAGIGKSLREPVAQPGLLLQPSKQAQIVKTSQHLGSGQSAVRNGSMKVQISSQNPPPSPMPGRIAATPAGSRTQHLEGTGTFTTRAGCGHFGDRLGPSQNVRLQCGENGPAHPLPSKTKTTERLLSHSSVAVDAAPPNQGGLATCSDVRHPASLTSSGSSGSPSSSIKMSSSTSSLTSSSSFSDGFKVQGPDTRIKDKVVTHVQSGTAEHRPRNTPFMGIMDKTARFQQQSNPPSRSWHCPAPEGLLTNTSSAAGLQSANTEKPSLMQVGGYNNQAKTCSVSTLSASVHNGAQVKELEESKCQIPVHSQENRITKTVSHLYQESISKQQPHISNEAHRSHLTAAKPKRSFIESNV
# Chain of UniProt Q15005 (Q15005 whole entry): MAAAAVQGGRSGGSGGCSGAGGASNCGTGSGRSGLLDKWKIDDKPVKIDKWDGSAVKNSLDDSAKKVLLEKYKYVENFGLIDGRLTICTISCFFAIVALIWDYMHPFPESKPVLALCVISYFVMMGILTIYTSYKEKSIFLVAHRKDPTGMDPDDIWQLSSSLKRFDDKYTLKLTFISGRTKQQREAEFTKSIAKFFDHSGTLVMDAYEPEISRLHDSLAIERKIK
Target,probe-labelled cysteine peptide fold change (10 µM),probe-labelled cysteine peptide fold change (50 µM)
TBC1D13_Q9NVG8_387_LLQDYPITDVCQILQK (UniProt Q9NVG8),-0.0681,-0.374
TES_Q9UGI8_164_CHELSPR (UniProt Q9UGI8),-0.162,-0.0644
THOC2_Q8NI27_436_DVFNMFCYLGPHLSHDPILFAK (UniProt Q8NI27),0.0617,0.215
TOP1_P11387_504_AGNEKEEGETADTVGCCSLR (UniProt P11387),-0.0614,-1.22
TOE1_Q96GM8_371_KQVCGDSIKPEETEQEVAADETR (UniProt Q96GM8),-0.0655,-0.661
TEP1_Q99973_692_TVLVYLTDANADRLCPK (UniProt Q99973),-0.328,-0.442
TNFAIP3_P21580_158_SQEFVETGLCYDTR (UniProt P21580),-0.274,0.0322
TOE1_Q96GM8_80_SLLNQCIEER (UniProt Q96GM8),-0.52,-2.28
THOC1_Q96FV9_396_NEGCPSFVK (UniProt Q96FV9),-0.137,-0.0773
TNPO3_Q9Y5L0_580_ITECLSELCSVQVMALKK (UniProt Q9Y5L0),-0.00843,-0.267
TARSL2_A2RTX5_637_YHQCATIQLDFQLPIR (UniProt A2RTX5),0.00987,0.158
SSH3_Q8TE77_434_QYECSLEQALR (UniProt Q8TE77),-0.058,-0.0996
STRN_O43815_316_EDQCLMPEAWNVDQGVITK (UniProt O43815),-0.23,-0.374
SPAG5_Q96R06_907_TEQETLLLSTACPPTQEHPLPNDR (UniProt Q96R06),-0.115,0.0555
STXBP2_Q15833_110_AAHIFFTDTCPEPLFSELGR (UniProt Q15833),0.0186,0.272
STXBP5_Q5T5C0_933_VISLPTQNCAYK (UniProt Q5T5C0),0.186,0.107
SURF2_Q15527_29+38_CILTGHELPCR (UniProt Q15527),0.0902,-0.0729
TET3_O43151_1381_GKPWSPCK (UniProt O43151),-0.379,-1.3
TBCE_Q15813_141_NCAVSCAGEK (UniProt Q15813),-0.11,-1.39
THOC5_Q13769_282_HLPPPLYVLFVQATAYGQACDK (UniProt Q13769),0.435,1.48
SUZ12_Q15022_494_IDVSINECYDGSYAGNPQDIHR (UniProt Q15022),0.105,0.302

Target,probe-labelled cysteine peptide fold change (10 µM),probe-labelled cysteine peptide fold change (50 µM)
TPI1_P60174_164_VAHALAEGLGVIACIGEK (UniProt P60174),0.0839,0.00853
STXBP5_Q5T5C0_697_SRQPSGAGLCDISEGTVVPEDR (UniProt Q5T5C0),-0.389,-0.218
TET2_Q6N021_784_VEECFHGENQYSK (UniProt Q6N021),-0.295,-0.385
TLE1_Q04724_621_QFQGHTDGASCIDISNDGTK<|>TLE4_Q04727_624_QFQGHTDGASCIDISNDGTK (UniProt Q04727+Q04724),-0.231,-0.0783
TMEM104_Q8NE00_455_DTQLAFGCGVSNK (UniProt Q8NE00),-0.127,-0.346
TANC1_Q9C0D5_800_MDALSCFLIK (UniProt Q9C0D5),-0.167,-1.29
SRP9_P49458_48_VTDDLVCLVYK (UniProt P49458),0.216,-0.255
TMEM192_Q8IY95_266_RLLALTSSDLGCQPSR (UniProt Q8IY95),-0.0328,0.17
SNX1_Q13596_318_LQEVECEEQR (UniProt Q13596),-0.177,-0.146
TNS3_Q68CZ2_88_MCTICK (UniProt Q68CZ2),-0.357,-0.873
SOS1_Q07889_838_CIVETENLEER (UniProt Q07889),0.113,0.392
SPC24_Q8NBT2_155_IEWDYECEPGMVK (UniProt Q8NBT2),-0.17,0.000933
SPCS2_Q15005_17+26_SGGSGGCSGAGGASNCGTGSGR (UniProt Q15005),-0.494,-1.1
TATDN3_Q17R31_66_YNGFVLPCLGVHPVQGLPPEDQR (UniProt Q17R31),0.0121,1.04
TK1_P04183_206_ENCPVPGKPGEAVAAR (UniProt P04183),-0.0233,-0.211
THG1L_Q9NWX6_47_DFEADDTCLAHCWVVVR (UniProt Q9NWX6),-0.0809,0.0136
TEPSIN_Q96N21_273_ACGLLNCEAVLQLLTCHLR (UniProt Q96N21),0.821,2.62
SNX6_Q9UNH7_149_TVAMHEVFLCR (UniProt Q9UNH7),-0.37,-1.4
STK11_Q15831_418_ACSASSK (UniProt Q15831),-0.73,-1.42
SYK_P43405_597_MGCPAGCPR (UniProt P43405),0.0815,-0.138
SP3_Q02447_683_KFVCPECSK (UniProt Q02447),0.188,0.33

Target,probe-labelled cysteine peptide fold change (10 µM),probe-labelled cysteine peptide fold change (50 µM)
SUN2_Q9UH99_601_VILQPDVHPGNCWAFQGPQGFAVVR (UniProt Q9UH99),0.0264,0.295
TOPBP1_Q92547_911_VVVCVSK (UniProt Q92547),-0.0487,-0.114
TMEM120A_Q9BXJ8_47_LQNNCTSSITR (UniProt Q9BXJ8),-0.176,-0.0504
SRPRB_Q9Y5M8_246_EFEFSQLPLKVEFLECSAK (UniProt Q9Y5M8),-0.354,-1.1
ST14_Q9Y5Y6_602+604_DCDCGLR (UniProt Q9Y5Y6),-0.217,-1.07
STIP1_P31948_471_CMMAQYNR (UniProt P31948),0.271,-0.0499
THOP1_P52888_175_KLSLLCIDFNK (UniProt P52888),-0.00153,0.0417
TMEM147_Q9BVK8_116_CIPLWVGAR (UniProt Q9BVK8),-0.0315,-0.102
TBC1D13_Q9NVG8_145_ATDYPCLLILDPQNEFETLR (UniProt Q9NVG8),-0.0238,0.373
TONSL_Q96HA7_231_ECAHTMR (UniProt Q96HA7),-0.316,-1.42
TBCCD1_Q9NVR7_337_CNESFIYLLSPLR (UniProt Q9NVR7),0.178,0.422
STK11IP_Q8N1F8_707+710_TESPAVCPNCGSDHVVLLAVSR (UniProt Q8N1F8),0.0186,0.166
SNTB1_Q13884_515_DGEIQLDLHSCPK (UniProt Q13884),-0.136,1
STAT6_P42226_228_CESLVDIYSQLQQEVGAAGGELEPK (UniProt P42226),0.0404,-0.0978
TIMELESS_Q9UNS1_96_LMVNLTQPALLCFGNLPK (UniProt Q9UNS1),0.247,-1.08
THUMPD1_Q9NXG2_31_CDAGGPR (UniProt Q9NXG2),0.347,1.08
SYK_P43405_89+101_THASPADLCHYHSQESDGLVCLLK (UniProt P43405),-0.0638,-0.0651
STXBP1_P61764_110_AAHVFFTDSCPDALFNELVK (UniProt P61764),0.24,0.527
TLN1_Q9Y490_1363_ECDNALRELETVR (UniProt Q9Y490),-0.431,-1
TESC_Q96BS2_213_FLNMETMALCH (UniProt Q96BS2),-0.431,-1.46
SORL1_Q92673_752_LEGELVPCPLAEENEFILYAVR (UniProt Q92673),0.124,0.148

Target,probe-labelled cysteine peptide fold change (10 µM),probe-labelled cysteine peptide fold change (50 µM)
SUGP2_Q8IX01_417_NCFFEIIKPFDK (UniProt Q8IX01),-0.328,-1.49
SPAG7_O75391_101_SILHDVVEVAGLTSFSFGEDDDCR (UniProt O75391),-0.0328,-0.0999
SORD_Q00796_179_VLVCGAGPIGMVTLLVAK (UniProt Q00796),-0.0988,-1.77
THEMIS2_Q5TEJ8_355_DCEGEREENPEFTSLAVGDR (UniProt Q5TEJ8),-0.0936,0.194
TDRD7_Q8NHU6_1029_CNQWSEEASMVFR (UniProt Q8NHU6),-0.175,-0.845
SPATA2_Q9UM82_41_QRPGSDECLR (UniProt Q9UM82),-0.46,-1.35
STK11_Q15831_210_ISDLGVAEALHPFAADDTCR (UniProt Q15831),-0.252,-0.136
TEP1_Q99973_2105_TPVLIHSFPACHR (UniProt Q99973),-0.0307,-0.291
TDRD7_Q8NHU6_77_SGEITCYAMACTETAR (UniProt Q8NHU6),-0.0811,-1.42
SORD_Q00796_165_LPDNVTFEEGALIEPLSVGIHACR (UniProt Q00796),0.00881,0.188
TFCP2_Q12800_72_ILPFQYVLCAATSPAVK (UniProt Q12800),0.339,0.0755
SP9_P0CG40_308_ATCDCPNCQEAER<|>SP8_Q8IXZ3_332_ATCDCPNCQEAER (UniProt Q8IXZ3+P0CG40),0.0559,0.393
SP100_P23497_266+270_EMPCPLPCDEESPEAELHNHGIQINSCSVR (UniProt P23497),-0.396,-1.25
STRADA_Q7RTN6_107_INLEACSNEMVTFLQGELHVSK (UniProt Q7RTN6),0.391,0.345
ST13_P50502_209_LLGHWEEAAHDLALACKLDYDEDASAMLK (UniProt P50502),-0.319,-1.1
TOR4A_Q9NXH8_230_HHCPEAR (UniProt Q9NXH8),-0.165,0.0719
TBL2_Q9Y4P3_240_GQVLSTINTNQMNNTHAAVSPCGR (UniProt Q9Y4P3),-0.0462,0.0804
TBCB_Q99426_51_LELLVGSPASCMELELYGVDDK (UniProt Q99426),0.0991,0.421
SON_P18583-2_2133_DLMANATCFR (UniProt P18583),5.1e-05,-0.396
TGS1_Q96RS0_357_ECPASGQSEPR (UniProt Q96RS0),-0.00223,0.216
